KCNQ2 enhance = KCNQ2 (rat) channel potentiation | B-score at 10 µM | CHO-K1 KCNQ2, FluxOR thallium flux fluorescence; stronger effect = higher value | AID 2239 | actives 0.54% (n = 310,000);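 active = fluorescence ratio B-score at least 3 SD of library B-scores, with initial fluorescence B-score within 3 of them, cut at about 5.3 in these data; same plate scores as AID 2156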;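 note: B-score of peak minus minimum over baseline fluorescence ratio after K+ and Tl+ stimulus; positive B-score means potentiation of KCNQ2 with more thallium influx and brighter signal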
Target sequence (O88943 whole entry, looked up): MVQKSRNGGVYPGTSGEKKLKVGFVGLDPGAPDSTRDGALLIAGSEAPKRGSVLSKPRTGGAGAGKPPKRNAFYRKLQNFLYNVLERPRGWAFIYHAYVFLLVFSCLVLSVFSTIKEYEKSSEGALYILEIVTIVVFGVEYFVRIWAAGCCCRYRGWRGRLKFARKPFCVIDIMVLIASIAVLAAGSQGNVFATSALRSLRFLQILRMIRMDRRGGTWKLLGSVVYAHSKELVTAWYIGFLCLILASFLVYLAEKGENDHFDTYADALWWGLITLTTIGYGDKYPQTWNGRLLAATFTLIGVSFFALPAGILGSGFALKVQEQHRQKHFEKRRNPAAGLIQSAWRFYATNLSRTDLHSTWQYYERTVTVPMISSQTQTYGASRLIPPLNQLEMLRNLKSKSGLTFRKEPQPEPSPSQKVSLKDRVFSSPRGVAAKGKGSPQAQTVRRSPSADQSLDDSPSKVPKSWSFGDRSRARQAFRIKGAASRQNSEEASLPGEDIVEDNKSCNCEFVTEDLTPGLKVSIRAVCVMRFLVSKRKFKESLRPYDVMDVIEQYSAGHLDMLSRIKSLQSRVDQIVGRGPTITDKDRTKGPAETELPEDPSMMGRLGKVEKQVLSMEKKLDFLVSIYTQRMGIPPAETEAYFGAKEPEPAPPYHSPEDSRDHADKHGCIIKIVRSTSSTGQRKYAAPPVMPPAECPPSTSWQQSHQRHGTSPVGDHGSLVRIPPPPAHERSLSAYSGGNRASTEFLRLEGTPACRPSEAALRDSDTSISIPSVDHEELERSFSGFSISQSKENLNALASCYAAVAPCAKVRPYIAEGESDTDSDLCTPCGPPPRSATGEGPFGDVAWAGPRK
KCNQ2 inh = KCNQ2 (rat) channel inhibition. O88943. CHO-K1 KCNQ2, FluxOR thallium flux, 20 min; stronger effect = lower value. B-score at 10 µM. actives 1.1% (n = 310,000). AID 2156;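 active = fluorescence ratio B-score at most minus 3 library SDs, with starting brightness B-score within 2 library SDs, cut at about -5.5 in these data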
Kir21 confirm = confirmation of mouse Kir2.1 potassium channel inhibitors | shares compounds with KCNQ2 enhance | Tl flux remaining, % of negative control (stronger effect = lower value), % at 10 µM | actives 41% (n = 2,300) | Kir2.1-expressing cells, FluxOR thallium flux fluorescence; stronger effect = lower value;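 active = Primary-screen hit whose thallium flux fell at least 3 control SD below untreated wells in both duplicates, with normal baseline fluorescence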;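 note: 0% = blank wells without stimulus and 100% = stimulated no-compound controls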
HEK293 Tl flux = alters thallium flux in parental HEK293 cells, Kir2.1 counter-screen | shares compounds with KCNQ2 enhance | FluxOR thallium flux fluorescence; 0% = unstimulated blank wells | FluxOR signal as % of negative control (100 = no effect), % at 10 µM | actives 19% (n = 2,300);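 active = dye signal at least 3 control SD above or below untreated wells in both duplicates, raw fluorescence within 3, either direction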;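 note: percent is based on the flux ratio of peak minus minimum fluorescence over baseline F0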
CHO-K1 ctr = counter-screen for KCNQ2 potentiators: effect in parental CHO-K1 cells; activity increase over 3SD of controls, % at 10 µM; shares compounds with KCNQ2 enhance; actives 43% (n = 1,200); AID 2282; FluxOR thallium flux fluorescence; zero = vehicle mean+3SD, 100% = vehicle-minus-blank window;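 active = signal rise of at least 3 SD above the untreated control mean, in both duplicate wells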;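 note: counter screen of KCNQ2 potentiator hits so any rise reflects channel-independent effects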
KCNQ1 sel pot = tests whether KCNQ2 potentiators also act on human KCNQ1; actives 28% (n = 1,200); CHO KCNQ1 stable, FluxOR thallium flux fluorescence; beyond 3SD, as % of vehicle-control signal; activation over 3SD threshold, % at 10 µM; shares compounds with KCNQ2 enhance;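 active = fluorescence ratio rise of at least 3 SD of vehicle wells above their mean, in both replicate wells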;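 note: 0% = vehicle mean plus 3 SD and 100% = vehicle minus unstimulated blank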
KCNQ2 pot conf = confirmation of rat KCNQ2 potassium channel potentiators | CHO-KCNQ2 cells, FluxOR thallium flux fluorescence | shares compounds with KCNQ2 enhance | potentiation, less the hit threshold, % at 10 µM | AID 2287 | actives 68% (n = 1,200);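 active = fluorescence ratio rising 3 SD or more over the vehicle control mean in both replicates, plus primary screen hit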;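 note: peak minus minimum thallium fluorescence divided by baseline after K/Tl stimulus; 0% = vehicle mean plus 3 SD and 100% = vehicle minus unstimulated blank difference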
Kir2-1 sel = mouse Kir2.1 off-target activity of KCNQ2 potentiators; shares compounds with KCNQ2 enhance; HEK293 Kir2.1, FluxOR thallium flux fluorescence; activity over 3SD threshold, % at 10 µM; actives 2% (n = 1,200); AID 2345;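 active = fluorescence ratio rise of at least 3 SD above the vehicle-control mean, seen in both replicates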;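 note: 0% = vehicle mean plus 3 SD and 100% = vehicle minus no-stimulus blank window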
KCNQ2 W236L pot = KCNQ2 potentiators acting on retigabine-insensitive rat KCNQ2 W236L mutant; shares compounds with KCNQ2 enhance; CHO KCNQ2-W236L, automated patch clamp current; current increase over 3SD of negative controls (%), stronger effect = higher value, % at 25 µM; actives 10% (n = 940);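 active = current increase at least 3 SD of the untreated controls above them in both duplicate recordings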
Active calls of the source: *; i = inactive; / = not tested or not shown. Most compounds without a hit are left out; they make up all but 1.6% or so of the library.

SMILES	KCNQ2 enhance	KCNQ2 inh	Kir21 confirm	HEK293 Tl flux	others
Cc1ccc(C)c(CN2CCC(CNC(=O)Nc3cccc(Cl)c3C)CC2)c1	5.31*	i	i	i	CHO-K1 ctr=-0.6;KCNQ1 sel pot=-14.4;KCNQ2 pot conf=-0.5;Kir2-1 sel=-46.3;KCNQ2 W236L pot=i
CCOC(=O)c1c(NC(=O)CCNCc2ccco2)sc2c1CCC2	/	i	28.0%*	i
Cc1nn(C)c(C)c1/C=C1/SC(=S)NC1=O	1.22	i	/	/
CC(c1nnc(SCC(=O)c2c(N)n(C)c(=O)n(C)c2=O)n1-c1ccc(Cl)cc1)N(C)C (configuration not stated)	0.08	i	/	/
CC(C)(C)C1=NN(C(=O)c2ccccc2)C(O)(C(C)(C)C)C1 (configuration not stated)	/	i	/	/
CCn1c(CC(=O)Nc2ccccc2)nnc1SCC(=O)Nc1ccccc1C(=O)OC	0.48	i	/	/
Cn1c(Cc2cccs2)nnc1SCC(=O)N1CCCc2ccccc21	/	i	/	/
CN(c1ccc(F)cc1)S(=O)(=O)c1ccc(Cl)c(C(=O)OCC(=O)NCc2ccco2)c1	8.81*	i	i	i	CHO-K1 ctr=15.2*;KCNQ1 sel pot=-13.6;KCNQ2 pot conf=24.0*;Kir2-1 sel=-39.7;KCNQ2 W236L pot=i
COc1ccc(-c2noc(CSc3nnc(Cc4ccccc4)n3-c3ccc(Cl)cc3)n2)cc1	/	i	/	/
COCCNCC(O)CON=C1c2ccccc2-c2ccccc21 (configuration not stated)	/	i	32.5%*	i
COc1ccc(C(=O)OC(C)CN2CCN(C)CC2)cc1OC (configuration not stated)	1.35	i	/	/
OCc1ccccc1OCCOc1ccc(Cl)c2cccnc12	/	i	/	/
Cc1ccc(S(=O)(=O)N2CCC(=O)N(C(COCc3cccc(Cl)c3)Cc3ccccc3)CC2)cc1 (configuration not stated)	/	i	/	/
CCN(CCCn1c(=S)[nH]c2ncccc2c1=O)c1ccccc1	19.5*	i	i	i	CHO-K1 ctr=-19.5;KCNQ1 sel pot=-38.8;KCNQ2 pot conf=14.4*;Kir2-1 sel=-25.2;KCNQ2 W236L pot=i
COc1ccc(NC2CCCN(C(=O)c3cc(CC(C)C)nc(N)n3)C2)cc1 (configuration not stated)	/	i	/	/
Cc1cc(-c2ccc(C(C)C)c(S(=O)(=O)N3CCN(c4ccccc4)CC3)c2)on1	/	i	/	/
O=C(COC(=O)c1ccc([N+](=O)[O-])o1)Nc1nc2ccccc2s1	0.77	i	/	/
CC1=C(C(=O)OC2CCCCCCC2)C(c2cccc(O)c2)NC(=O)N1 (configuration not stated)	20.3*	i	i	i	CHO-K1 ctr=-0.3;KCNQ1 sel pot=-6.8;KCNQ2 pot conf=81.6*;Kir2-1 sel=-19.1;KCNQ2 W236L pot=29.3%*
O=C(NCCOc1ccccc1)C1Nc2ccc(OC(F)(F)F)cc2C2C=CCC12 (configuration not stated)	0.09	i	/	/
Cc1nnc(NC(=O)c2nc(S(=O)(=O)Cc3ccccc3C)ncc2Cl)s1	11.9*	i	i	i	CHO-K1 ctr=-14.4;KCNQ1 sel pot=62.4*;KCNQ2 pot conf=77.0*;Kir2-1 sel=-41.4;KCNQ2 W236L pot=35.3%*
CC(=O)c1cccc(NC(=O)Cc2coc3cc4c(cc23)CCC4)c1	1.39	i	/	/
CCOC(=O)N1CCN(C(=O)CN(c2cccc(OC)c2)S(C)(=O)=O)CC1	/	i	/	/
CN(CCOc1ccc(Cl)cc1)Cc1cccc(S(=O)(=O)N(C)C)c1	0.77	i	/	/
CC(=O)C1=C(C)NC(SCC(=O)c2ccc(Cl)cc2)=C(C#N)C1c1ccco1 (configuration not stated)	11.6*	i	i	i	CHO-K1 ctr=-20.7;KCNQ1 sel pot=16.9*;KCNQ2 pot conf=-23.8;Kir2-1 sel=-37.4
CC(NC(=O)C1CCCCC1)c1ccc2c(c1)OCCO2 (configuration not stated)	5.65*	i	i	i	CHO-K1 ctr=6.0*;KCNQ1 sel pot=39.0*;KCNQ2 pot conf=8.5*;Kir2-1 sel=-17.4;KCNQ2 W236L pot=i
SMILES	KCNQ2 enhance	KCNQ2 inh	Kir21 confirm	HEK293 Tl flux	others
CN(C)CCN(C(=O)c1ccc2c(c1)OCCO2)c1nc2cc3c(cc2s1)OCO3	/	i	/	/
Cc1ccc(CS(=O)(=O)c2ncc(Cl)c(C(=O)Nc3nnc(C(C)C)s3)n2)cc1	15.8*	i	i	181.5%*	CHO-K1 ctr=-0.3;KCNQ1 sel pot=-12.8;KCNQ2 pot conf=102.1*;Kir2-1 sel=-46.4;KCNQ2 W236L pot=77.3%*
Cc1ccc(S(=O)(=O)N2CC=C(C(=O)NCc3ccc(F)cc3)CC2)cc1	0.02	i	/	/
O=C(CSc1ccc(-c2ccccc2)nn1)NC1CCCC1	0.93	i	/	/
COc1ccc(NC(=O)c2cccs2)cc1NC(=O)c1ccco1	/	i	/	/
CC(C)C(O)C1CCN(Cc2nc(-c3cccs3)no2)CC1 (configuration not stated)	1.36	i	/	/
COc1ccc2nc(N3CCCCC3)c(C#N)cc2c1	1.19	i	/	/
COc1ccc(NC(=O)NCCN2CCN(c3cc(OC)ccc3OC)CC2)cc1	0.02	i	/	/
COc1ccc2c(c1)CC(N1CCN(C)CC1)c1cc(OC)ccc1S2 (configuration not stated)	/	i	/	/
CCOC(=O)C1CCCN(c2c(C(=O)c3ccccc3)cnc3ccccc23)C1 (configuration not stated)	/	i	/	/
CCC(C)c1ccc(C(C)NC(=S)NC2CCCCC2)cc1 (configuration not stated)	13*	i	/	/	CHO-K1 ctr=57.2*;KCNQ1 sel pot=36.7*;KCNQ2 pot conf=34.1*;Kir2-1 sel=-49.5;KCNQ2 W236L pot=i
COc1ccc(N(C(=O)c2cccnc2)S(=O)(=O)c2cccs2)cc1	/	i	/	/
O=C(COC(=O)Cc1c[nH]c2ccccc12)Nc1ccccc1	/	i	/	/
Cc1ccccc1C(=O)c1cccn1CC(=O)NC1CCCC(C)C1C (configuration not stated)	/	i	/	/
COCCCNC(=S)NNC(=O)c1ccc(S(=O)(=O)N2CCC(C)CC2)cc1	/	i	/	/
CCC1(C)Cc2c(sc3nnn(CC(=O)Nc4ccccc4)c(=O)c23)CO1 (configuration not stated)	19*	i	i	i	CHO-K1 ctr=-21.7;KCNQ1 sel pot=26.6*;KCNQ2 pot conf=41.2*;Kir2-1 sel=-28.1;KCNQ2 W236L pot=i
CCc1ccc(NC(=S)NC2CCN(Cc3ccccc3)CC2)cc1	/	i	/	/
COc1ccccc1C(=O)N(CCN(C)C)c1nc2cc(C)cc(C)c2s1	/	i	/	/
CCCCCCCCCn1c2c(c(=N)c3c1CCC3)CCCC2	18.9*	i	9.0%*	i	CHO-K1 ctr=39.0*;KCNQ1 sel pot=-3.6;KCNQ2 pot conf=-87.6;Kir2-1 sel=-114.5;KCNQ2 W236L pot=i
CC(C)(C)c1ccc(OCCC(=O)NCC(c2cccs2)N2CCOCC2)cc1 (configuration not stated)	7.04*	i	/	/	CHO-K1 ctr=-8.6;KCNQ1 sel pot=123.2*;KCNQ2 pot conf=19.1*;Kir2-1 sel=-60.0;KCNQ2 W236L pot=i
CCCOc1cccc(-c2cc(-c3n[nH]c(=S)n3CC)c3ccccc3n2)c1	26*	i	i	i	CHO-K1 ctr=115.1*;KCNQ1 sel pot=-19.5;KCNQ2 pot conf=-20.0;Kir2-1 sel=-35.2
Cc1nnnn1/C(=C\c1ccccc1)C(=O)OCC(=O)Nc1ccc(Cl)cc1F	/	i	i	i
Cc1cc(C(=O)COC(=O)CNC(=O)c2ccccc2)c(C)n1CC1CCCO1 (configuration not stated)	0.01	i	/	/
CC(C)Cc1ccc(/C(=N/O)C(=O)O)s1	7.08*	i	i	i	CHO-K1 ctr=23.2*;KCNQ1 sel pot=-13.7;KCNQ2 pot conf=26.7*;Kir2-1 sel=-41.4;KCNQ2 W236L pot=i
Fc1ccccc1CNCCC(Cc1ccccc1)c1ccc2c(c1)OCO2 (configuration not stated)	/	i	39.5%*	77.0%*
CCOC(=O)c1c(-c2ccc(C)o2)csc1N	/	i	/	/
CC(=O)N(Cc1nc2sc(C)c(C)c2c(=O)[nH]1)C1CCCC1	0.38	i	/	/
CCOc1ccc(NC(=O)Cc2ccc(NC3=NC4CS(=O)(=O)CC4S3)cc2)cc1 (configuration not stated)	17.3*	i	i	i	CHO-K1 ctr=8.6*;KCNQ1 sel pot=-18.1;KCNQ2 pot conf=-17.7;Kir2-1 sel=-30.2
